# Where “and” joins values, the source holds several entries; their conditions need not be identical. Equal entries are not always repeated. The campaign covered roughly 2,100 compounds. About 180 (8.6%) showed an effect of 50% or more. The entries come from a sample that favours strong results as a whole.
# Test system: MOLM1 and UCSD/AML1 (averaged)
# Assay: cell viability relative to DMSO control (POC); higher = less growth inhibition
# Conditions: 1 µM; 72 h
# Experimental: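 Primary viability screen in the 3q26 EVI1-high AML cell lines MOLM1 and UCSD/AML1 (1.5e3 cells/well, 384-well), compounds at 1 uM for 72 h. ATP CellTiter-Glo read-out given as percent of viable cells over DMSO control (POC), averaged over duplicates. DMSO was the negative control and 5 uM etoposide the positive control. This mapping covers the MicroSource Spectrum and Selleck anticancer libraries (drug names).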
row,SMILES,cell viability
1,COC(=O)C[C@H]1C(C)(C)[C@@H](OC(C)=O)[C@@H]2CC3=C4CC(=O)O[C@@H](c5ccoc5)[C@]4(C)CC[C@@H]3[C@@]1(C)C2=O,103%
2,COC(=O)c1c(C)cc(O)cc1O,98.5%
3,Cc1cc(C(C)(C)CC(C)(C)C)ccc1OCCOCC[N+](C)(C)Cc1ccccc1,88.2%
4,CCCCCCCCCCCCC[N+](C)(C)Cc1ccccc1,25.7%
5,CC(C)(C)CC(C)(C)c1ccc(OCCOCC[N+](C)(C)Cc2ccccc2)cc1,97.1%
6,Cc1ccc(C(C)C)cc2c(C)ccc1-2,84.7%
7,COc1ccc(-c2cc(=O)c3c(O)c(OC)c(OC)c(OC)c3o2)cc1OC,80.2%
8,O=C(CCCCCCC(=O)Nc1ccccc1)NO [Vorinostat (SAHA)],22%
9,O=C(Nc1ccccc1)Nc1ccccc1,87.7%
10,O=C(Nc1ccccc1)c1ccccc1O,97.1%
11,O=c1c(O)c(-c2ccccc2)oc2cccc(O)c12,93.1%
12,CCC(CCC(C)C1CCC2C3CCC4CC(O)CCC4(C)C3CCC12C)C(C)C (centres undefined),89.6%
13,C=C1C(N)CC2CC1C2(C)C (stereo not drawn) [3-AMINO-beta-PINENE],96.3%
14,CC(C)[C@@H]1CC[C@@H](C)CC1=O,102%
15,CC(=O)O[C@@]12CO[C@@H]1C[C@H](O)[C@@]1(C)C(=O)[C@H](O)C3=C(C)[C@@H](OC(=O)[C@H](O)[C@@H](NC(=O)OC(C)(C)C)c4ccccc4)C[C@@](O)([C@@H](OC(=O)c4ccccc4)[C@H]21)C3(C)C [Docetaxel (Taxotere)],14.7%
16,CC(=O)O[C@H]1C(=O)[C@@]2(C)[C@H]([C@H](OC(=O)c3ccccc3)[C@]3(O)C[C@H](OC(=O)[C@H](O)[C@@H](NC(=O)c4ccccc4)c4ccccc4)C(C)=C1C3(C)C)[C@]1(OC(C)=O)CO[C@@H]1C[C@@H]2O [Paclitaxel (Taxol)],12.3%
17,CC(=O)O[C@H]1C(=O)[C@@]2(C)[C@H]([C@H](OC(=O)c3ccccc3)[C@]3(O)C[C@H](OC(=O)[C@H](O)[C@@H](NC(=O)c4ccccc4)c4ccccc4)C(C)=C1C3(C)C)[C@]1(OC(C)=O)CO[C@@H]1C[C@@H]2O,11.7%
18,COc1nc(C)cnc1NS(=O)(=O)c1cccnc1-c1ccc(-c2nnco2)cc1 [Zibotentan (ZD4054)],71.2%
19,Nc1nccc(Oc2ccc(NC(=O)c3c[nH]cc(-c4ccc(F)cc4)c3=O)cc2F)c1Cl,83.2%
20,O=C1c2ccccc2C(=O)c2c(O)c(O)cc(O)c21,83.8%

row,SMILES,cell viability
1,O=c1c(O)c(-c2ccccc2)oc2cc(O)ccc12,107%
2,CC1(C)CC[C@]2(C(=O)O)CC[C@]3(C)C(=CC[C@@H]4[C@@]5(C)CC[C@H](O)[C@@](C)(CO)[C@@H]5CC[C@]43C)[C@@H]2C1,89.4%
3,COc1ccc(C(C)=O)c(OC)c1,91.5%
4,COC(=O)c1c(C)cc(OC(=O)c2c(C)cc(O)c(C=O)c2O)c(C)c1O,100%
5,O=C(NCCCNc1nc(Nc2cccc(NC(=O)N3CCCC3)c2)ncc1I)c1cccs1,47.6%
6,C#CC1(O)CC[C@H]2[C@@H]3CCC4=CC(=O)CC[C@@H]4[C@H]3CC[C@@]21CC (mixture of isomers),69.3%
7,C[C@@H]1CC[C@H]2C(C)(C)[C@H]3C[C@@]12CC[C@@]3(C)O,105%
8,COc1cc2ccc(=O)oc2c(OC)c1OC,110%
9,CCCCCCCCCCCCCCC(C(=O)O)C(O)(CC(=O)OC)C(=O)O (centres undefined),87.8%
10,CN1CCN(c2ccc3nc(-c4c(N)c5c(F)cccc5[nH]c4=O)[nH]c3c2)CC1 [Dovitinib (TKI-258)],26.7%
11,COc1cc2c(cc1OC)-c1cc3ccc(OC)c(OC)c3c[n+]1CC2,95.7% and 88.9%
12,CC(=O)O[C@@H]1CC2C(C)(C)[C@H](O)CC[C@]2(C)C2CC[C@@]3(C)[C@H](c4ccoc4)OC(=O)C4OC43[C@@]21C (stereo partly drawn) [alpha-DIHYDROGEDUNOL],123%
13,COc1ccc(-c2coc3c(O)c(OC)ccc3c2=O)cc1,94.6%
14,CNC(=O)c1ccc(C)c(-n2c(C)cc(OCc3ccc(F)cc3F)c(Br)c2=O)c1,87.5%
15,C=CC[C@@H]1/C=C(\C)C[C@H](C)C[C@H](OC)[C@H]2O[C@@](O)(C(=O)C(=O)N3CCCC[C@H]3C(=O)O[C@H](/C(C)=C/[C@@H]3CC[C@@H](O)[C@H](OC)C3)[C@H](C)[C@@H](O)CC1=O)[C@H](C)C[C@@H]2OC,85.3%
16,CO[C@H]1C[C@@H]2CC[C@@H](C)[C@@](O)(O2)C(=O)C(=O)N2CCCC[C@H]2C(=O)O[C@H]([C@H](C)C[C@@H]2CC[C@@H](OCCO)[C@H](OC)C2)CC(=O)[C@H](C)/C=C(\C)[C@@H](O)[C@@H](OC)C(=O)[C@H](C)C[C@H](C)/C=C/C=C/C=C/1C [Everolimus (RAD001)],50.2%
17,CO[C@H]1C[C@@H]2CC[C@@H](C)[C@@](O)(O2)C(=O)C(=O)N2CCCC[C@H]2C(=O)O[C@H]([C@H](C)C[C@@H]2CC[C@@H](O)[C@H](OC)C2)CC(=O)[C@H](C)/C=C(\C)[C@@H](O)[C@@H](OC)C(=O)[C@H](C)C[C@H](C)/C=C/C=C/C=C/1C,44%
18,CO[C@H]1C[C@@H]2CC[C@@H](C)[C@@](O)(O2)C(=O)C(=O)N2CCCC[C@H]2C(=O)O[C@H]([C@H](C)C[C@@H]2CC[C@@H](OC(=O)C(C)(CO)CO)[C@H](OC)C2)CC(=O)[C@H](C)/C=C(\C)[C@@H](O)[C@@H](OC)C(=O)[C@H](C)C[C@H](C)/C=C/C=C/C=C/1C,11%
19,CO[C@H]1C[C@@H]2CC[C@@H](C)[C@@](O)(O2)C(=O)C(=O)N2CCCC[C@H]2C(=O)O[C@H]([C@H](C)C[C@@H]2CC[C@@H](O)[C@H](OC)C2)CC(=O)[C@H](C)/C=C(\C)[C@@H](O)[C@@H](OC)C(=O)[C@H](C)C[C@H](C)/C=C/C=C/C=C/1C [Rapamycin (Sirolimus)],41.5%
